CYP2C19 inhib – inhibitors of human CYP2C19 | P33261 | CYP2C19 Supersomes, luciferin-H EGE luminescence, 30 min | inhibition, % at 5 µM | hit rate 21% among 96,000 | AID 778;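 active means CYP2C19 inhibition above a set limit at 5 µM in the primary screen, cut at about 50% in these data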
Target sequence (P33261 whole entry, looked up): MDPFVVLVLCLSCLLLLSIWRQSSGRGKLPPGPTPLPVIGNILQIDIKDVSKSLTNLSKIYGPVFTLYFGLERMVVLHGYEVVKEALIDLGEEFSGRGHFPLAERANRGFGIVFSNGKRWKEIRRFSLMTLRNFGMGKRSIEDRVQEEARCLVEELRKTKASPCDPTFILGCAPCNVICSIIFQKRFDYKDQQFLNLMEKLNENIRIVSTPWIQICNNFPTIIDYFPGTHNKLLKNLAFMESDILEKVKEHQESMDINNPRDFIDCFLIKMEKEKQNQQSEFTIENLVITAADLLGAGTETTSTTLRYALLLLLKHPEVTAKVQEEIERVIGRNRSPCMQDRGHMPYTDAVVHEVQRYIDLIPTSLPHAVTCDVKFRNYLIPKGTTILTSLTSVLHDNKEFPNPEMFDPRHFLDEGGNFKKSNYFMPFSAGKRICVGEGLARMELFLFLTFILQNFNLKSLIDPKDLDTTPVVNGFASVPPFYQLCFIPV
CYP2C9 activ – activators of human CYP2C9; recombinant CYP2C9, luciferin-H conversion, luminescence; stronger effect = higher value; factor 1 = untreated enzyme, 0 = blocked; activation factor at 5 µM; hit rate 1.4% among 96,000; AID 1024;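 active means activation factor of 2 or more for CYP2C9 at a 5 µM dose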
CYP2C9 inhib – inhibitors of human CYP2C9; P11712; CYP2C9 Supersomes, luciferin-H conversion, luminescence; inhibition, % at 5 µM; hit rate 20% among 96,000; AID 777;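 active means blocking of liver enzyme CYP2C9 beyond about 50% at 5 µM, limit read from the data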
CYP2C19 act – activators of human cytochrome P450 2C19 | P33261 | recombinant CYP2C19, luciferin-H EGE luminescence; stronger effect = higher value; 0 = fully inhibited enzyme, 1 = untreated enzyme | activation factor at 5 µM | 96,000 tested, under 10 active;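 active means activation factor of at least 2 at 5 µM in the primary screen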
Measles CPE – protection of cells from measles virus; Measles virus-infected cells, CPE protection, absorbance; protection (pct of control), % at 4 µM; hit rate 1.5% among 140,000; in the data active means protection mostly above about 24%, no sharp cut-off; inactive means mostly below about 26%
A number is an active result; - = inactive; . = no result shown. Shown are actives, neighbours in structure and some others; about 22% of the full set was active somewhere.

SMILES | CYP2C19 inhib | CYP2C9 activ | CYP2C9 inhib | CYP2C19 act | Measles CPE
CN(Cc1nc(-c2cccnc2)no1)S(=O)(=O)c1ccccc1 | 74 | - | - | - | -
O=C(c1cc(Cl)cc(Cl)c1)N1CCOCC1 | - | - | - | - | -
CC1(C)C2CCC1(CS(=O)(=O)N1CCOCC1)C(=O)C2 (centres undefined) | - | - | - | - | -
Cc1nn(C(C)C(=O)NNC(=S)Nc2ccc(F)cc2)c(C)c1[N+](=O)[O-] (centres undefined) | - | - | 55 | - | -
Cc1ccc(S(=O)(=O)N(CC(=O)Nc2cccc([N+](=O)[O-])c2)C2CCCCC2)cc1 | - | - | 92 | - | -
COc1ccc(C(=O)/C=C\c2ccc(NC(=O)c3cccs3)cc2)cc1 | - | - | - | - | -
CN(C)CCNC(=O)NC(=O)c1ccc(Cl)cc1 | . | . | . | . | -
CC(O)(C#CCN1CCOCC1)c1ccccc1 (centres undefined) | - | - | - | - | -
COc1ccc(NS(=O)(=O)c2ccc(OC)c3ccccc23)cn1 | - | - | 85 | - | -
CCCCc1ccc(NC(=O)CSC2=C(C#N)C(c3ccco3)C3=C(CCCC3=O)N2)cc1 (centres undefined) | 76 | - | 92 | - | -
O=c1c(F)cn(C2CCCO2)c(=O)n1Cc1c(Cl)cccc1Cl (centres undefined) | 66 | - | - | - | -
Cc1noc(C)c1S(=O)(=O)N(CC(=O)N1CCCC1)c1ccc(C(C)C)cc1 | - | - | - | - | -
Cc1ccc(N(Cc2ccc(C(=O)NN=C3CCN(C)CC3)cc2)S(C)(=O)=O)cc1C | . | . | . | . | -
COc1cc(S(=O)(=O)Nc2cc(C)cc(C)c2)ccc1F | . | . | . | . | -
COc1ccc(O)c(-c2cc(-c3cccc(Br)c3)n[nH]2)c1 | - | - | 61.4 | - | -
C=CCn1c(SCC(=O)Nc2ccc3c(c2)OCO3)nnc1-c1ccccc1O | - | - | - | - | -
O=C(/C=C/c1ccccc1)/C=C/c1ccccc1 | . | . | . | . | -
CCOC(=O)N1CCC(N2C(=O)c3ccccc3C2Nc2ccc3c(C)cc(=O)oc3c2)CC1 (centres undefined) | - | - | 81.1 | - | -
Cc1nc2c(C(=O)N3CCN(C)CC3)cnn2c(C)c1Cc1ccc(Cl)cc1 | 82 | - | - | - | -
COc1ccc(S(=O)(=O)N(C)c2ccc(C(=O)NCC3CCCO3)cc2)cc1 (centres undefined) | - | - | 52.7 | - | -
Cc1nc2ccccc2c(=O)n1NC(=O)C1CCCCC1 | - | - | - | - | -
O=C(CSc1nc2ccccc2c(=O)n1NC(=O)Cc1ccccc1)NCc1ccco1 | - | - | 88.1 | - | -
COc1ccc(NC(=O)c2cccc(N3C(=O)NC4CC3(C)Oc3ccccc34)c2)cc1 (centres undefined) | 88.7 | - | 89.8 | - | -
CC(=O)c1c(N2CCCC2)[nH]c(-c2ccccc2)nc1=S | 51 | - | - | - | -
CC(=O)NC(Cc1ccc(F)cc1)C(=O)N1CCN(C(=O)NCc2ccccc2)CC1 (centres undefined) | . | . | . | . | -
SMILES | CYP2C19 inhib | CYP2C9 activ | CYP2C9 inhib | CYP2C19 act | Measles CPE
NC(=O)c1cnn2c(C(F)(F)F)cc(-c3ccc(F)cc3)nc12 | - | - | - | - | -
Cc1cc(NC(=O)C2CCCN(S(=O)(=O)c3cnc[nH]3)C2)ccc1Br (centres undefined) | 97 | - | 94 | - | -
COc1cc(-c2cn(S(=O)(=O)c3cccc4nsnc34)nc2N)cc(OC)c1OC | 95.6 | - | 87.6 | - | -
CCOc1ccc2nc(SCC(=O)N3CCN(C(=O)c4ccco4)CC3)sc2c1 | - | - | 53 | - | -
NS(=O)(=O)c1cc2c(cc1Cl)NC=NS2(=O)=O | . | . | . | . | -
COC(=O)c1ccc(CSc2ncnc3c2nnn3-c2ccc(OC)cc2)o1 | 52 | - | 56 | - | -
Cn1c(C(C#N)/C(=N\S(=O)(=O)c2cccs2)c2ccccc2)nc2ccccc21 (centres undefined) | - | - | - | - | -
O=C(C1CCCN(Cc2cccc(F)c2)C1)N1CCCCC1 (centres undefined) | - | - | - | - | -
CC1CC(C)CN(C(=O)Cn2c(=O)n(CCCCC(=O)NC3CCCC3)c(=O)c3ccccc32)C1 (centres undefined) | - | - | 74 | - | -
CC(=O)c1ccc(NC(=O)CSc2nnc(Cn3c(=O)sc4ccccc43)n2C)cc1 | . | . | . | . | -
CCCC(=O)NC(=S)Nc1cccc(Cl)c1N1CCCCC1 | 69.2 | - | 93.1 | - | -
COCCn1c(SCC(=O)/C=C2\N(C)c3ccccc3C2(C)C)nnc1-c1ccncc1 | . | . | . | . | -
O=C(CCCCCn1c(=O)[nH]c2ccsc2c1=O)NCc1cccs1 | - | - | 81 | - | -
COc1ccc(C(=O)Nc2ccc(Cl)cc2C(=O)N2CCCC(C)C2)cc1 (centres undefined) | - | - | - | - | -
CCCCN(Cc1cc2cc(OC)ccc2[nH]c1=O)C(=O)c1ccco1 | 73.8 | - | 70.4 | - | -
Cc1cc(C(=O)CSc2nc3ccccc3c(=O)[nH]2)c(C)n1C | - | - | - | - | -
CCOc1cc(NC(=S)NCC(C)C)c(OCC)cc1NC(=O)c1cccs1 | - | - | - | - | -
COc1ccc(NC(=O)CCN2CCCC(C)C2)cc1 (centres undefined) | . | . | . | . | 41
Cc1nn(C)c(C)c1C1C(C#N)=C(N)OC2=C1C(=O)CC(C)(C)C2 (centres undefined) | . | . | . | . | -
Cc1ccc(-c2nc(SCC(=O)N(C)C3CCS(=O)(=O)C3)[nH]c2-c2ccc(C)cc2)cc1 (centres undefined) | - | - | - | - | -
CCCCNS(=O)(=O)c1ccc(S(=O)(=O)NCc2ccncc2)cc1 | . | . | . | . | -
Cc1ccc2nsnc2c1NC(=O)c1cccc([N+](=O)[O-])c1 | . | . | . | . | -
c1ccc(-c2nnc(-c3ccco3)n2-c2ccccc2)cc1 | . | . | . | . | -
Cc1cc(C)cc(N(CC(=O)NC2CCC(C)CC2)S(=O)(=O)c2c(C)noc2C)c1 (centres undefined) | - | - | - | - | -
CCOC(=O)c1cc2occc2n1Cc1c(F)cccc1Cl | - | - | - | - | -
SMILES | CYP2C19 inhib | CYP2C9 activ | CYP2C9 inhib | CYP2C19 act | Measles CPE
Cc1cccc(OCC2=NS(=O)(=O)c3ccccc3N2)c1 | - | - | 51 | - | -
COc1ccc(C2(C)NC(=O)N(Cc3cc(Cl)cc4c3OCOC4)C2=O)cc1OC (centres undefined) | 64.9 | 2.8 | - | - | -
CN(C)C=Nc1ncc2c3ccccc3n(CCN(C)C)c2c1C#N | - | - | 58 | - | -
CC(C)(C)c1ccc(-c2n[nH]c(=S)n2/N=C/c2ccncc2)cc1 | . | . | . | . | -
Cc1ccc(C)c(S(=O)(=O)Nc2ccccc2C(=O)Nc2ccc(S(=O)(=O)Nc3ncccn3)cc2)c1 | . | . | . | . | -
COCCn1nnnc1C(c1ccc(OC)c(OC)c1)N1CCN(c2nc3ccccc3s2)CC1 (centres undefined) | - | - | 69 | - | .
CCn1cc(/C=N/NC(=O)c2ccc3c(c2)OCO3)c(C)n1 | - | - | - | - | -
CC(NC(=O)c1ccccc1)c1nc2ccccc2n1Cc1ccc(C#N)cc1 (centres undefined) | - | - | - | - | -
O=C(CC(NS(=O)(=O)c1ccc(Cl)cc1)c1ccco1)NCc1ccco1 (centres undefined) | 61 | - | - | - | -
COc1ccc(OC)c(C(=O)CSc2nc3ccccc3n2CC(=O)NC(C)(C)C)c1 | - | - | 87 | - | -
O/N=C1\CCCc2nnc3c(c21)CCCC3 | - | 2.9 | - | - | -
O=C(CCOc1ccccc1)OCC(=O)c1cc2ccccc2o1 | 70.3 | - | 64.9 | - | -
CC1=C(C(=O)Nc2cc(C)ccc2C)C(c2cccs2)NC(=S)N1 (centres undefined) | - | - | - | - | -
Cc1ccc(C(=O)N/C(=C\c2ccco2)C(=O)NCCCn2ccnc2)cc1C | 79 | - | 71 | - | -
O=C1CC(c2ccc(Br)cc2)NC(c2ccc(Br)cc2)C1c1ccccc1 (centres undefined) | . | . | . | . | 53.0

Compound activity deposited in PubChem by several laboratories.
